Assay results from PubChem BioAssay AID463173 (ICCB-Longwood Screening Facility, Harvard Medical School, 2010).
About 4,300 (8.3%) of roughly 52,000 compounds were called active. No stated cut-off is given here; in the data, active means survival mostly below about 52% (no sharp cut-off); inactive means mostly above about 56%. The full list was thinned out, with actives kept by preference.

tested on: DeltatarO mutant; assay: S. aureus survival, RN4220 and DeltatarO strains – OD600, teichoic acid synthesis inhibitors, primary screen (AID 463173); conditions: S. aureus RN4220 wild type/DeltatarO growth, OD600, 18 h, active compounds read low, screened at 18.75 µg/mL (by protocol)

Compound	survival
O=C1CN(C(=O)c2c(F)cccc2Cl)C(c2ccc(F)cc2)c2cc(Br)ccc2N1 (stereo not given)	42% (active)
Cc1ccc(C(=O)/C=C/c2cn(CC(O)CN3CCc4ccccc43)c3ccccc23)cc1 (stereo not given)	73% (inactive)
COc1ccc(-c2noc(CSc3nc4ccccc4[nH]3)n2)cc1	51% (inactive)
COc1ccccc1CNC(=O)CN1C(=O)CCc2cc(S(=O)(=O)N3CCOCC3)ccc21	135% (inactive)
CCCSCCCNC(=O)CN1C(=O)CCn2nc(-c3cn(C)c4ccccc34)cc21	77% (inactive)
O=C(COc1ccccc1Cl)Nc1ccc(-c2nc3ccccc3s2)cc1	52% (inactive)
COc1cc2c(C(=O)N(C)c3cc(Cl)ccc3OC)cn(CC(C)C)c(=O)c2cc1OC	48% (active)
COc1cc(-c2nc3cccc(C)n3c2Nc2ccc3c(c2)OCCO3)ccc1O	76% (inactive)
O=C(O)CSc1nc2ccccc2c(=O)n1-c1ccccc1	78% (inactive)
CCS(=O)(=O)N1CCc2cc(C(=O)NCCc3ccc(OC)c(OC)c3)ccc21	69% (inactive)
Cc1ccc(-c2nnc(SC(C)C)n2-c2ccccc2)cc1	100% (inactive)
Cc1nc2nc(NC(=O)C(C)(C)C)[nH]n2c(=O)c1Cc1ccccc1	112% (inactive)
COc1cccc(NC2=CC(c3ccc(C(C)C)cc3)N(c3cccc(OC)c3)C2=O)c1 (stereo not given)	73% (inactive)
COc1ccc(-n2c(SCc3nc(-c4ccc(C)cc4)no3)nnc2-c2ccccc2)cc1	60% (inactive)
CC(C)(C)C(=O)N1CCCC(c2nc3c(nnn3Cc3ccc(C(C)(C)C)cc3)c(=O)[nH]2)C1 (stereo not given)	1% (active)
Cc1ccccc1-c1nnc(C2CCN(S(=O)(=O)c3ccc(Cl)cc3)CC2)o1	89% (inactive)
Cc1ccc(CNC(=O)c2ccccc2NC(=O)c2nsc3ccccc23)cc1	60% (inactive)
Cc1nnc(N2CCN(c3cccc(C(F)(F)F)c3)CC2)c2c1nnn2Cc1ccccc1	80% (inactive)
Cc1ccc(OCc2nc3ccccc3n2Cc2ccccc2Cl)cc1	-8% (active)
COc1ccc(Cl)cc1NC(=O)NCCc1c(C)nn(C)c1C	-1% (active)
Cc1ccc(C)c(NC(=O)/C(C#N)=C/c2ccc(C(C)C)cc2)c1	66% (inactive)
Cc1cccc(C)c1Nc1c(-c2ccccn2)nc2ccc(Cl)cn12	135% (inactive)
COc1cccc(N2CCN(C(=O)C3CCCN(S(=O)(=O)c4ccc(Br)s4)C3)CC2)c1 (stereo not given)	76% (inactive)

Compound	survival
Cn1cc(CN(C(=O)Nc2ccccc2)C2CCCCC2)c2ccccc21	-14% (active)
Cc1nc2ccn(Cc3ccco3)c(=O)c2cc1C(=O)N1CCN(c2ccc(F)cc2)CC1	135% (inactive)
COc1ccc(-c2noc(-c3ccc(NCc4ccco4)c([N+](=O)[O-])c3)n2)cc1OC	43% (active)
Cc1ccn2c(Nc3ccccc3)c(-c3c[nH]c4ccccc34)nc2c1	86% (inactive)
COc1ccc(NC(=O)c2oc3ccccc3c2NC(=O)c2cccc(F)c2)c(OC)c1	95% (inactive)
CC(C)c1ccc(NC(=O)CSc2ncnc3c2sc2ccccc23)cc1	70% (inactive)
CC(C)c1ccc(CNc2nc(-c3ccco3)nn2C(=O)c2ccc([N+](=O)[O-])cc2)cc1	79% (inactive)
CCOCCCn1c(SCC(=O)Nc2ccc(OC)cc2OC)nc2ccccc2c1=O	89% (inactive)
CCCN(C(=O)CCc1nc(-c2ccccc2F)no1)c1ccc(CC)cc1	-7% (active)
CCc1ccc(CNC(=O)c2ccc(NC(=O)N3CC(C)Sc4ccccc43)cc2)cc1 (stereo not given)	64% (inactive)
CCc1ccccc1NC(=O)CCCN1C(=O)CCn2nc(-c3cn(C)c4ccccc34)cc21	130% (inactive)
COc1ccc(NC(=O)CCNS(=O)(=O)c2cccc3nsnc23)cc1OC	65% (inactive)
COCCCNC(=O)c1ccc2nc(Cc3ccc(OC)cc3)oc2c1	69% (inactive)
COC(=O)c1cc2sccc2n1Cc1ccc(F)cc1Cl	65% (inactive)
COc1ccc2c(Sc3ccc(C)cc3)c(C(=O)NC(C)C)[nH]c2c1	86% (inactive)
O=C(c1ccco1)c1cn(CCOc2ccc(F)cc2)c2ccccc12	99% (inactive)
O=C1C2C3c4ccccc4C(c4ccccc43)C2C(=O)N1CN1CCOCC1 (stereo not given)	78% (inactive)
COc1ccccc1CNc1nc2ccccc2c2nc(-c3cccc(C)c3)nn12	24% (active)
COc1ccc(OC)c(NS(=O)(=O)c2ccc(-n3cccn3)cc2)c1	95% (inactive)
COc1nc(N2CCCCCC2)nc(N2CCCCCC2)n1	66% (inactive)
Cc1ccc(CNC(=O)c2c(O)nc3ccccn3c2=O)cc1	89% (inactive)
CCc1nnc(NC(=O)c2sc3nc4ccc(OC)cc4cc3c2N)s1	77% (inactive)
COc1ccc(OCCn2nnc3sc4c(c3c2=O)CCCC4)cc1	83% (inactive)

Compound	survival
Cc1ccc(S(=O)(=O)c2cn(C)c3cc(N4CCN(c5ccccc5)CC4)c(F)cc3c2=O)cc1	95% (inactive)
COC(=O)N1N=C(c2ccccc2)CC1(O)C(F)(F)F (stereo not given)	85% (inactive)
Nc1ncc(S(=O)(=O)NCc2cccc(Cl)c2)cn1	74% (inactive)
CCOc1ccc(NCc2cccn2-c2nnc(N3CCC(C(=O)NC(C)c4ccccc4)CC3)s2)cc1 (stereo not given)	74% (inactive)
Cc1c(-c2nsc(NC(=O)c3ccc(Cl)cc3)n2)nnn1-c1ccc(C(C)C)cc1	66% (inactive)
CCN1C(=O)CC(n2c(C)nc3ccccc32)C1=O (stereo not given)	96% (inactive)
Cc1ccc(-c2n[nH]c3c2C(c2ccc(C(C)(C)C)cc2)NC3=O)cc1 (stereo not given)	109% (inactive)
CCOc1ccc(-c2cccc(NS(=O)(=O)c3ccc(Cl)s3)c2)nn1	92% (inactive)
O=S(=O)(c1cccc(S(=O)(=O)N2CCOCC2)c1)N1CCCCCC1	91% (inactive)
COc1ccc(CCNC(=O)c2ccc3c(c2)N(Cc2cc(C)ccc2C)C(=O)c2ccccc2S3=O)cc1OC (stereo not given)	70% (inactive)
Cc1[nH]n(-c2ccc(Cl)cc2)c(=O)c1C(=O)c1ccccc1	40% (active)
CCCn1c(NCc2ccccc2F)nc2ccccc21	90% (inactive)
CCC(=O)Nc1nnc(S(=O)(=O)N2CCc3ccccc32)s1	76% (inactive)
Cc1ccccc1COC(=O)c1nn(-c2ccccc2)nc1N	-1% (active)
CC(C)(C)C(=O)N1CCN(c2nc3c(F)cccc3s2)CC1	82% (inactive)
Cc1cc(C)nc(Nc2ccc(O)cc2)n1	91% (inactive)
CC1CCCCC1NC(=O)CSc1nncn1N (stereo not given)	84% (inactive)
CCOc1ccc(C2C=C(c3cccc(OC)c3)Nc3nnnn32)cc1 (stereo not given)	45% (active)
O=C(Nc1ccccc1C(F)(F)F)c1noc2c1CCCC2	63% (inactive)
Cc1nn(-c2ccccc2)c2sc(C(=O)Nc3ccc(Br)cc3)cc12	26% (active)
CC(C)Oc1ccc(C(=O)N2CCC(c3nc4ccccc4s3)CC2)cc1	49% (inactive)
Cn1c2ccccc2c2c(C(=O)N3CCN(c4cccc(C(F)(F)F)c4)CC3)cn(C3CCCCC3)c(=O)c21	88% (inactive)
Cc1nnc2c3ccccc3nc(N3CCN(c4cccc(Cl)c4)CC3)n12	92% (inactive)

Compound	survival
CCc1ccc2nc(N3CCN(C(=O)c4ccco4)CC3)sc2c1	86% (inactive)
O=C(c1ccc2c(c1)N(Cc1ccccc1F)C(=O)c1ccccc1S2=O)N1CCC(Cc2ccccc2)CC1 (stereo not given)	77% (inactive)
CCN(CC)C(=O)CSc1nnc(Cc2ccccc2)n1CC	50% (inactive)
Cc1nc2c(c(SCC(=O)Nc3ccccc3C(F)(F)F)n1)CCC2	60% (inactive)
CCCOc1ccc(NC(=O)CC2C(=O)N(c3ccc(C)cc3)C(=O)N2Cc2cccc(OC)c2)cc1 (stereo not given)	46% (active)
CCOc1ccc2c(c1)sc1nc(=O)n(-c3ccc(Cl)c(Cl)c3)c(=O)n12	88% (inactive)
CCOc1ccc(Nc2c(S(=O)(=O)c3ccc(Cl)cc3)cnc3ccc(OCC)cc23)cc1	66% (inactive)
COc1ccccc1CC(=O)Nc1cccc(C)n1	97% (inactive)
C=C(C)CSc1nc2sc3c(c2c(=O)n1Cc1ccccc1)CC(C)(CC)OC3 (stereo not given)	42% (active)
CCOC(=O)c1[nH]c2c(c1Cc1ccccc1)C(=O)CC(c1ccc(Cl)cc1)C2 (stereo not given)	92% (inactive)
COc1ccc(NC(=O)c2cc3c(=O)n(Cc4cccnc4)ccc3nc2C)c(OC)c1	83% (inactive)
O=c1c2c3c(sc2nnn1Cc1ccc(Br)cc1)CCCC3	37% (active)
CC(C)COc1ccc(C(=O)N2CCN(CCc3ccccn3)CC2)cc1	63% (inactive)
C=Cc1ccc(COc2ccc3oc(-c4ccccc4)c(C(=O)OCC)c3c2)cc1	45% (active)
Cc1cccc(NC(=O)c2sc3nc(N4CCOCC4)c4c(c3c2N)CC(C)(C)OC4)c1	91% (inactive)
Cc1ccc(Cn2cc(C(=O)c3ccc(C)cc3)c(=O)c3ccc(C)nc32)cc1	24% (active)
O=C(CNS(=O)(=O)c1ccc(Br)s1)N1CCN(c2ccc(F)cc2)CC1	27% (active)
CC(C)=CCC(C)(C)CNc1ccc(C)cc1	66% (inactive)
COCCN1C(=O)C(=O)/C(=C(/O)c2ccccc2)C1c1ccccc1 (stereo not given)	102% (inactive)
CCc1nnc(NC(=O)c2nc(S(=O)(=O)Cc3cccc(C)c3)ncc2Cl)s1	31% (active)
COC(=O)C1=C(C)NC2=C(C(=O)c3ccccc32)C1c1cc2c(cc1Cl)OCO2 (stereo not given)	82% (inactive)
